Test results published in PubChem BioAssay (NCATS).
Results filed as inconclusive are left out. Calls of active or inactive are those of the source. Calls come from the whole dose curve; as a rule, active = well fitted curve in the direction sought with a large enough effect; inconclusive = small, poorly fitted or top-dose-only effect, or another doubt; inactive = no such curve, though single readings can be large; an effect the other way counts as inactive or inconclusive.

Assays:
[1] = target: Calcium and integrin-binding protein 1 (Homo sapiens) (UniProt Q99828); assay: Primary qHTS for Identification of Calcium Integrin Binding Protein 1 (CIB1) Competitor (AID 1508620);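 note: GST tagged CIB1 binding a fluorescein labelled alphaIIb integrin peptide tracer; top concentration of the series differs between compounds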
Calcium and integrin-binding protein 1 (Homo sapiens), sequence (Q99828 whole entry, looked up): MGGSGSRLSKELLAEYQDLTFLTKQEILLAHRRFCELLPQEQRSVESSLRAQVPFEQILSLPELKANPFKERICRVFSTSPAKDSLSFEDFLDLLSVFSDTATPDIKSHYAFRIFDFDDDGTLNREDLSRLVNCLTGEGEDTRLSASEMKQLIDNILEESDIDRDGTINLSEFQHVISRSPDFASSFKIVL
Method in brief: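 CIB1-GST (1 uM final) and compound incubated 15 min at room temperature before adding FITC-alphaIIb peptide tracer (100 nM final). Competition for binding read by fluorescence polarization (ex 480, em 540) after another 15 min at room temperature.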

[2] = Primary qHTS for inhibitors of nuclear receptor binding SET domain protein 2 (NSD2) in an isogenic RCH-ACV NSD2 p.E1099K mutant (9B) (AID 1645876); note: nearly all actives have a fitted effect of over 70% in size
[3] = Primary qHTS for inhibitors of nuclear receptor binding SET domain protein 2 (NSD2) in an RCH-ACV wild type WT cells (2C) (AID 1645877); note: nearly all actives have a fitted effect of over 70% in size

Measured: Potency

O=C(O)C[C@H]1CCC(=O)[C@@H]1C/C=C\CCO
inactive: all assays above

CCC(C)/C=C(C)/C=C/C1=CC2=C(Cl)C(=O)C(C)(OC(C)=O)C(=O)C2=CN1C(CCC(=O)O)C(=O)O (stereo not drawn)
inactive: all assays above

CC1(C(=O)O)CCCC2(C)C3CCC4CC3(CCC12)CC4C(=O)O (stereo not drawn)
inactive: all assays above

C[C@@H]1CC2OC(=O)C3=C2C(CCC3O)[C@@]12C[C@@H](c1ccoc1)OC2=O (stereo partly drawn)
inactive: all assays above

C=CC(C)(O)CC/C=C(\C)COC1O[C@H](CO)[C@@H](O)[C@H](O)[C@H]1O (stereo partly drawn)
inactive: all assays above

C/C(=C\CCC(C)(C)O)CCO[C@@H]1O[C@H](CO[C@@H]2O[C@@H](C)[C@H](O)[C@@H](O)[C@H]2O)[C@@H](O)[C@H](O)[C@H]1O
inactive: all assays above

Cc1ccc(C)c(S(=O)(=O)n2cnc3ccccc32)c1
inactive: all assays above

C=C1C(OC(C)=O)CCC2(C)CC3(O)OC(=O)C(C)=C3CC12 (stereo not drawn)
inactive: all assays above

O=C(/C=C/c1ccc(O)c(O)c1)O[C@@H]1[C@@H](O)[C@H](OC2CCCCC2O)O[C@H](CO)[C@H]1O (stereo partly drawn)
inactive: all assays above

CC(C)CC(=O)OC[C@@]1(O)C[C@@]23CC[C@H]4[C@@](C)(CCC[C@@]4(C)C(=O)O)[C@@H]2CC[C@@H]1C3
inactive: all assays above

O=C(O)c1ccnc2cc(C(OCC3CCC(F)(F)CC3)c3ccccc3Cl)[nH]c12 (stereo not drawn)
inactive: all assays above
